Hits are enriched below; roughly 3.6% of the tested compounds scored in any of these assays.
Pf apPOL inh = Pf-apPOL DNA polymerase inhibition; Recombinant Pf-apPOL, molecular beacon fluorescence, 1.5 h; inhibition, % at 10 µM; 210,000 tested, 0.25% active
mHTT-CaM PPI inh = disrupts binding of mutant huntingtin to calmodulin. AlphaScreen His-mHTT/GST-CaM binding, luminescence. 190,000 tested, 3.6% active. inhibition, % at 15 µM. AID 1671202. P42858;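 further: 0% = both proteins with DMSO and 100% = one protein alone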
* hit, by the source's call; . = no result shown. No stated cut-off is given here; in the data, active means inhibition above about 50%; inactive means the rest.

SMILES | Pf apPOL inh | mHTT-CaM PPI inh
Cc1ccc2[nH]cc(CCN3CC(C(=O)Nc4ccc(Cl)cc4)CC3=O)c2c1 (stereo not drawn) | 0 | 22
Cc1cc(NC(=O)C2CC(c3ccccc3F)=NO2)no1 (stereo not drawn) | -1 | -9
CCCC(=O)Nc1cccc(NC(=O)C(Cl)(Cl)Cl)c1 | -5 | 2
Cn1c(=O)c(NCCc2c[nH]c3ccccc23)nc2ccncc21 | 4 | 100*
O=S(=O)(c1ccc2[nH]c3c(c2c1)CCCCC3)N1CCC2(CC1)OCCO2 | -1 | 58*
Cn1c(C(=O)Nc2ccc3c(c2)OCO3)cc2c1CCN(Cc1cccc(F)c1)C2 | 0 | 52*
COc1cccc(OC)c1C(=O)N=c1sc2cccc(OC)c2n1C | 0 | 18
Cc1ccc2c(c1)N(C(=O)Nc1ccccc1C)CCO2 | -4 | -1
CCN(C)C(=O)c1ccccc1N1CCC(NC(=O)C2CCC2)CC1 | -108 | 22
OCc1nc2ccccc2n1Cc1ccc(Cl)c(Cl)c1 | 1 | 73*
CCOc1ccc(NC(=O)c2c(NCc3ccccn3)sc3c2CCC3)cc1 | -15 | 59*
COc1ccccc1C=C1Oc2c(CN(C)C)c(O)cc(C)c2C1=O | 0 | 7
O=C(NCCc1c[nH]c2ccccc12)C1CCc2nc(N3CCCC3)ncc2C1 (stereo not drawn) | -3 | 54*
Cc1cc(NC(=O)c2cc(Br)ccc2Cl)ccc1NC(=O)c1ccccc1 | 36 | -1
CCc1nc(SCC(=O)c2ccc(O)cc2O)n[nH]1 | -4 | 71*
CCN(CC(=O)N1CCn2cccc2C1c1ccccc1)C(=O)NC(C)(C)C (stereo not drawn) | -1 | 27
Cc1cc(N2C(=O)CSC2c2ccc([N+](=O)[O-])cc2)ccc1Br (stereo not drawn) | -6 | 26
Nc1ccccc1Nc1c([N+](=O)[O-])c(=O)oc2ccccc12 | 0 | 71*
CCOC(=O)N1CCc2nn(CC(=O)Nc3cc(Cl)ccc3OC)c(=O)cc2C1 | -3 | 18
COc1ccc(C2/C=C\CN(C(=O)c3ccccc3)CC(=O)N2Cc2ccc(F)cc2)cc1 (stereo not drawn) | -1 | 31
CC(C)(C)c1ccc(OCC(O)CN2CCN(Cc3ccc4c(c3)OCO4)CC2)cc1 (stereo not drawn) | -1 | 24
CC1=NN(c2ccc(F)cc2)C(=O)/C1=C/c1ccc(N(C)C)cc1 | -2 | 10
COc1ccc(-c2nc3cccnc3n2C2CCN(C(=O)c3cc(F)cc(F)c3)C2)cc1 (stereo not drawn) | 0 | 53*
CCCOc1ccc(C(=O)Nc2ccccc2[N+](=O)[O-])cc1 | -9 | 29
COc1cc(C2CC(=O)Oc3c(C(CCN4CCOCC4)c4ccc(N(C)C)cc4)c(OC)cc(OC)c32)cc(OC)c1OC (stereo not drawn) | -4 | 65*
SMILES | Pf apPOL inh | mHTT-CaM PPI inh
CCCCCS(=O)(=O)CC1CC1(Cl)Cl (stereo not drawn) | -2 | -2
CCOc1ccccc1C(=O)N1CCC(COc2ccccc2C(=O)N2CCCC2)CC1 | -1 | -2
COc1cccc(NS(=O)(=O)c2cccc3cccnc23)c1 | -3 | 0
Cc1ccc(S(=O)(=O)N2CCN(c3cccc(C)c3C)CC2)cc1 | -1 | -6
Cc1ccc2c(c1)-c1c(ssc1=Nc1cc(Cl)ccc1Cl)C(C)(C)N2 | . | 98*
O=C(c1ccoc1)N1CCCC2(C1)Nc1ccccc1NC2=NC1CCCC1 (stereo not drawn) | 4 | 69*
Cc1cc(C)c2oc(=O)n(C3CCN(C(=O)COc4ccccc4)CC3)c2c1 | -3 | 73*
O=[N+]([O-])c1cccc(N=Cc2cccc([N+](=O)[O-])c2O)c1 | 0 | 5
O=S(=O)(N=Cc1cccnc1)c1cccs1 | -1 | -10
O=C(NCc1ccc(F)cc1)N1CCn2cccc2C1Cc1ccccc1 (stereo not drawn) | -5 | 22
CN1CCN(c2nc(-c3ccccc3)ncc2C(=O)N2CCCCC2)CC1 | -2 | 6
CC(C)CN1CCn2cc(C(=O)N3CCN(c4cccc(Cl)c4)CC3)nc2C1 | -1 | 86*
COCCn1cc2c3c(cccc31)CN(C(=O)Cc1cccc(OC)c1)CC2 | -6 | 46
OC(CNC1CCCC1)COc1ccccc1-c1ccccc1 (stereo not drawn) | -6 | 26
NCCNc1ccc(C(N)=O)cc1[N+](=O)[O-] | -5 | -3
C=CCNC(=O)c1oc2ccc(S(=O)(=O)N3CCCCCC3)cc2c1C | -10 | -6
CC(=O)N1c2ccccc2NC2=C(C(=O)CC(c3ccc(F)cc3)C2)C1c1cccnc1 (stereo not drawn) | 1 | 6
CN1C(=O)c2cccnc2Sc2cc(NC(=O)c3cccc(Cl)c3)ccc21 | -4 | 9
COc1cccc(-c2nnc3n2N=C(c2cccc([N+](=O)[O-])c2)CS3)c1 | -2 | 4

Screening data (PubChem BioAssay)
